From PubChem BioAssay AID1053175 (ICCB-Longwood Screening Facility, Harvard Medical School, 2014)
The whole screen tested about 330,000 compounds, of which about 700 (0.21%) were called active.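 Rule for the calls: active = OD600 absorbance below the run mean of sample wells minus 3.6 SD, in any replicate (cut at about 0.56 in these data); inactive = the rest.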 For the sample, actives were picked, then their nearest neighbours and some compounds at random.

Test: E. coli growth inhibition, primary screen, OD600 (AID 1053175)
Details: Escherichia coli growth, OD600, 23 h; active compounds read low

OD600 absorbance, inactive:
CCNC(=S)NN=C(C)c1cc2ccccc2o1 0.669
COC(=O)c1ccc(C=NNC(=O)C2CC(=O)N(c3ccc(F)cc3)C2)cc1 (centres undefined) 0.657
CC(=NNC(=O)c1ccccc1[N+](=O)[O-])c1c(O)cc(C)oc1=O 0.635
O=[N+]([O-])c1cccc(C=NN2CCN(c3ccccn3)CC2)c1 0.693
Cc1ccc(C(=O)N2C3CN(C)C(=O)[C@@]2(Cc2ccccc2)C2C(=O)N(C)C(=O)C32)cc1 (some centres undefined) 0.672
COc1ccc(C=NNC(=O)c2ccccc2[N+](=O)[O-])cc1CN1CCc2cc(OC)c(OC)cc2C1C (centres undefined) 0.712
OCCCNc1nc(-c2ccccc2)c2cc(Cl)ccc2n1 0.647
CCSc1nsc(NC(=O)Nc2cccc(C(C)=O)c2)n1 0.575
CCCC(O)c1cc2cc(OC)c(OC)cc2c(=O)o1 (centres undefined) 0.667
Cc1ccc(C(=O)NN=Cc2c[nH]c3ccccc23)o1 0.69
CCN=c1scc(C)n1N=Cc1ccsc1 0.697
Cc1ccc(-c2nn(-c3ccccc3)cc2C(=O)NC2CCC(O)CC2)cc1 (centres undefined) 0.658
COc1cc(NS(=O)(=O)c2ccc(NC(=O)c3ccc([N+](=O)[O-])cc3)cc2)ncn1 0.659
O=Cc1c(Nc2ccccc2Cl)nc2ccccn2c1=O 0.678
O=C(NN=Cc1c[nH]c2ccccc12)c1ccc(O)c(O)c1 0.695
Clc1cccc(Cl)c1C=NNc1nccs1 0.705
CN1C(=O)C2C(C=Cc3ccccc3)N3C(=O)CN(Cc4ccc(-c5ccccc5)cc4)C(=O)[C@@]3(Cc3ccccc3)C2C1=O (some centres undefined) 0.678
COC(=O)Oc1ccc(C=NNC(=O)CN(c2ccccc2Br)S(C)(=O)=O)cc1OC 0.67

OD600 absorbance, active:
CC(=NNC(=O)c1ccc(F)cc1)c1ccccn1 0.506
CCC(C)N1CCC2(CC1)N=c1c(c3c4c5c(C)c(O)c3c(O)c1=NC(=O)C(C)=CC=CC(C)C(O)C(C)C(O)C(C)C(OC(C)=O)C(C)C(OC)C=CO[C@@](C)(O5)C4=O)N2 (some centres undefined) 0.076
Cc1nnc(SCC2=C(C(=O)O)N3C(=O)C(NC(=O)Cn4nc(C)c(Cl)c4C)C3SC2)s1 (centres undefined) 0.488
OCCNc1nc(Nc2ccc(Cl)c(Cl)c2)nc2ccccc12 0.392
Cc1cccc(NC(=S)Nc2ccc(Cl)c(Cl)c2)c1 0.495
C/[N+]([O-])=C\c1ccc([N+](=O)[O-])o1 0.0665
